Assay results taken from the supplement of paper PMC10477191.
± gives the standard deviation of the averaged measurements.

These compounds were tested on Drosophila ezoana antennal basiconic sensillum ab2 (assay: odor-evoked OSN spike response (post minus pre-stimulus); higher = stronger neuronal excitation). Settings: odor dilution: 10^-4.
Description: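 Single sensillum recordings from antennal basiconic sensilla of D. ezoana. A 500 ms pulse of odorant (10^-4 in mineral oil or DMSO) was delivered; the response is the change in action potential frequency between the 1 s pre- and post-stimulus windows (spikes/s).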

Row | SMILES | odor-evoked OSN spike response
1 | CC(C)=O [acetone] | 73.7 ± 37 spikes/s
